In PubChem BioAssay (EPA / NIEHS) one finds outcome and AC50 data, which are given here for 4 compounds.

Molecules are shown by their SMILES. Activity calls are given as the source filed them. The calls were made as follows: active = hit-call score of the fitted dose curve at least 0.9, where 1 is the maximum; inactive = score below 0.9.

What all share (conditions): mRNA level, 48 h; actives raise or lower the signal
Read-out in experiment [1]: Cyclin Dependent Kinase Inhibitor 1A (CDKN1A), CDKN1A (gene 1026)
As to the kind of experiment: LTEA_HepaRG_CDKN1A: Life Technologies and Expression Analysis (LTEA) Assay for Cyclin Dependent Kinase Inhibitor 1A (CDKN1A) using HepaRG (AID 2283450). The gist of the method:
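Differentiated HepaRG cells in serum-free induction medium, exposed 48 h in duplicate to eight half-log concentrations up to 100 uM in 0.5% DMSO. mRNA measured by TaqMan qRT-PCR, normalized to ACTB, GAPDH, POLR2A; bidirectional fit versus DMSO.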

Read-out in experiment [2]: Cyclin D1 (CCND1), CCND1 (gene 595)
The experiment can be described thus: LTEA_HepaRG_CCND1: Life Technologies and Expression Analysis (LTEA) Assay for Cyclin D1 (CCND1) using HepaRG (AID 2283451).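 As to AC50: TaqMan qRT-PCR transcript level normalised to ACTB GAPDH and POLR2A housekeeping genes.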 The method, boiled down:
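Differentiated HepaRG cells exposed 48 h in serum-free induction medium to eight half-log concentrations from 100 uM top, 0.5% DMSO, duplicates. CCND1 mRNA measured by Fluidigm TaqMan qRT-PCR, normalised to ACTB, GAPDH, POLR2A; bidirectional fit.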

Read-out in experiment [3]: catalase (CAT), CAT (gene 847)
As to the kind of experiment: LTEA_HepaRG_CAT: Life Technologies and Expression Analysis (LTEA) Assay for catalase (CAT) using HepaRG (AID 2283452). The method, boiled down: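 Differentiated HepaRG cells in serum-free induction medium were dosed 48 h in duplicate, eight half-log concentrations from 100 uM in 0.5% DMSO. Transcript measured by TaqMan qRT-PCR, normalised to ACTB/GAPDH/POLR2A, fitted bidirectionally against DMSO.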

Read-out in experiment [4]: flavin-containing dimethylaniline monooxygenases 3 (FMO3), FMO3 (gene 2328)
As to the kind of experiment: LTEA_HepaRG_FMO3: Life Technologies and Expression Analysis (LTEA) Assay for flavin-containing dimethylaniline monooxygenases 3 (FMO3) using HepaRG (AID 2283453). The gist of the method:
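HepaRG, 48 h exposure, 8-pt half-log series from 100 uM, 0.5% DMSO vehicle, duplicates; FMO3 transcript by Fluidigm TaqMan qRT-PCR, housekeeping-normalized; gain/loss fit vs DMSO.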

Read-out in experiment [5]: Cytochrome P450 (CYP1A1), CYP1A1 (gene 1543)
As to the kind of experiment: LTEA_HepaRG_CYP1A1: Life Technologies and Expression Analysis (LTEA) Assay for Cytochrome P450 (CYP1A1) using HepaRG (AID 2283454). The method, boiled down:
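Differentiated human HepaRG cells, after 48 h plating, exposed in duplicate for 48 h in serum-free induction medium to 8 half-log concentrations up to 100 uM in 0.5% DMSO. CYP1A1 mRNA by qRT-PCR, normalized to ACTB/GAPDH/POLR2A; bidirectional fit versus DMSO.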

Read-out in experiment [6]: CFLAR gene, CFLAR (gene 8837)
As to the kind of experiment: LTEA_HepaRG_CFLAR: Life Technologies and Expression Analysis (LTEA) Assay for CFLAR gene using HepaRG (AID 2283455). The gist of the method: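 HepaRG cells were plated for 48 h, switched to serum-free induction medium, then exposed in duplicate for 48 h to 8 concentrations (top 100 uM, half-log steps, 0.5% DMSO). CFLAR mRNA was measured by qRT-PCR, normalized to ACTB, GAPDH and POLR2A.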

Read-out in experiment [7]: Forkhead box O1 (FOXO1), FOXO1 (gene 2308)
As to the kind of experiment: LTEA_HepaRG_FOXO1: Life Technologies and Expression Analysis (LTEA) Assay for Forkhead box O1 (FOXO1) using HepaRG (AID 2283456). The gist of the method: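 Differentiated human HepaRG cells in serum-free induction medium were exposed in duplicate for 48 h to eight half-log concentrations (top 100 uM, 0.5% DMSO). FOXO1 mRNA was measured by TaqMan qRT-PCR, normalised to ACTB, GAPDH and POLR2A, and fitted bidirectionally against DMSO.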

Read-out in experiment [8]: growth arrest and DNA damage 45 (GADD45A), GADD45A (gene 1647)
The experiment can be described thus: LTEA_HepaRG_GADD45A: Life Technologies and Expression Analysis (LTEA) Assay for growth arrest and DNA damage 45 (GADD45A) using HepaRG (AID 2283458). The method, boiled down: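 Differentiated HepaRG cells were exposed in duplicate for 48 h in serum-free induction medium to 8-point half-log concentrations up to 100 uM in 0.5% DMSO. GADD45A mRNA was measured by TaqMan qRT-PCR, normalized to ACTB, GAPDH and POLR2A, with bidirectional fitting versus DMSO.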

Read-out in experiment [9]: Forkhead box O3 (FOXO3), FOXO3 (gene 2309)
The experiment can be described thus: LTEA_HepaRG_FOXO3: Life Technologies and Expression Analysis (LTEA) Assay for Forkhead box O3 (FOXO3) using HepaRG (AID 2283459). The method, boiled down:
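Differentiated human HepaRG cells in serum-free induction medium were exposed in duplicate for 48 h to eight half-log concentrations up to 100 uM in 0.5% DMSO. FOXO3 mRNA was quantified by qRT-PCR, normalized to ACTB, GAPDH and POLR2A, with bidirectional fitting versus DMSO.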

Read-out in experiment [10]: ABC Transporter (ABCB1), ABCB1 (gene 5243)
As to the kind of experiment: LTEA_HepaRG_ABCB1: Life Technologies and Expression Analysis (LTEA) Assay for ABC Transporter (ABCB1) using HepaRG (AID 2283460). The gist of the method: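 Differentiated human HepaRG cells, plated 48 h then switched to serum-free induction medium, were exposed in duplicate to eight half-log concentrations up to 100 uM in 0.5% DMSO for 48 h. ABCB1 mRNA was measured by TaqMan qRT-PCR, normalized to ACTB/GAPDH/POLR2A.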

Read-out in experiment [11]: growth arrest and DNA damage 45 (GADD45B), GADD45B (gene 4616)
The experiment can be described thus: LTEA_HepaRG_GADD45B: Life Technologies and Expression Analysis (LTEA) Assay for growth arrest and DNA damage 45 (GADD45B) using HepaRG (AID 2283461). The method, boiled down: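 Differentiated human HepaRG cells in serum-free induction medium exposed 48 h in duplicate to eight concentrations, top 100 uM, half-log steps, 0.5% DMSO. GADD45B mRNA by TaqMan qRT-PCR, normalized to ACTB, GAPDH, POLR2A; bidirectional fit versus DMSO.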

Read-out in experiment [12]: ABC Transporter (ABCC3), ABCC3 (gene 8714)
The experiment can be described thus: LTEA_HepaRG_ABCC3: Life Technologies and Expression Analysis (LTEA) Assay for ABC Transporter (ABCC3) using HepaRG (AID 2283462). The method, boiled down:
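Differentiated human HepaRG cells exposed 48 h in serum-free induction medium, 0.5% DMSO vehicle, 8-point half-log series to 100 uM in duplicate. ABCC3 mRNA by qRT-PCR, normalised to ACTB, GAPDH, POLR2A; bidirectional fit vs DMSO.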

Read-out in experiment [13]: ABC Transporter (ABCB11), ABCB11 (gene 8647)
The experiment can be described thus: LTEA_HepaRG_ABCB11: Life Technologies and Expression Analysis (LTEA) Assay for ABC Transporter (ABCB11) using HepaRG (AID 2283463). The method, boiled down:
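Differentiated human HepaRG cells were exposed for 48 h in serum-free induction medium to eight half-log concentrations up to 100 uM in 0.5% DMSO. ABCB11 mRNA was quantified by qRT-PCR, normalized to ACTB, GAPDH and POLR2A, and fitted bidirectionally versus DMSO.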

Read-out in experiment [14]: ABC Transporter (ABCC2), ABCC2 (gene 1244)
The experiment can be described thus: LTEA_HepaRG_ABCC2: Life Technologies and Expression Analysis (LTEA) Assay for ABC Transporter (ABCC2) using HepaRG (AID 2283464). The gist of the method:
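Differentiated HepaRG cells in serum-free induction medium exposed 48 h to eight half-log concentrations up to 100 uM, 0.5% DMSO, in duplicate. ABCC2 mRNA measured by qRT-PCR (TaqMan, Fluidigm), normalized to ACTB, GAPDH and POLR2A. Fitted in both directions against DMSO.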

Read-out in experiment [15]: Broad substrate specificity ATP-binding cassette transporter ABCG2 (Homo sapiens) (UniProt Q9UNQ0)
The experiment can be described thus: LTEA_HepaRG_ABCG2: Life Technologies and Expression Analysis (LTEA) Assay for ABC Transporter (ABCG2) using HepaRG (AID 2283465). The method, boiled down: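 Differentiated HepaRG cells in serum-free induction medium were exposed for 48 h, in duplicate, to eight half-log concentrations up to 100 uM in 0.5% DMSO. ABCG2 mRNA was measured by TaqMan qRT-PCR, normalized to ACTB, GAPDH and POLR2A, and fitted bidirectionally versus DMSO.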

Read-out in experiment [16]: ATP-citrate lyase (ACLY), ACLY (gene 47)
The experiment can be described thus: LTEA_HepaRG_ACLY: Life Technologies and Expression Analysis (LTEA) Assay for ATP-citrate lyase (ACLY) using HepaRG (AID 2283466). The gist of the method: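 Differentiated human HepaRG cells in serum-free induction medium exposed 48 h, in duplicate, to eight half-log concentrations from 100 uM top in 0.5% DMSO; ACLY mRNA measured by qRT-PCR, normalized to ACTB, GAPDH, POLR2A, fitted bidirectionally versus DMSO.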

Read-out in experiment [17]: Alkaline Phosphatase, Placental (ALPP) gene, ALPP (gene 250)
As to the kind of experiment: LTEA_HepaRG_ALPP: Life Technologies and Expression Analysis (LTEA) Assay for Alkaline Phosphatase, Placental (ALPP) gene using HepaRG (AID 2283468). The method, boiled down: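 HepaRG cells plated 48 h, then exposed in duplicate for 48 h in serum-free induction medium to 8-point half-log series from 100 uM in 0.5% DMSO. ALPP mRNA by TaqMan qRT-PCR, normalized to ACTB/GAPDH/POLR2A; bidirectional fit versus DMSO.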

Read-out in experiment [18]: Bcl-2 (BAD) gene, BAD (gene 572)
As to the kind of experiment: LTEA_HepaRG_BAD: Life Technologies and Expression Analysis (LTEA) Assay for Bcl-2 (BAD) gene using HepaRG (AID 2283469). The gist of the method:
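Differentiated human HepaRG cells in serum-free induction medium were exposed in duplicate for 48 h to eight concentrations (top 100 uM, half-log steps, 0.5% DMSO). BAD mRNA was quantified by qRT-PCR normalised to ACTB, GAPDH and POLR2A, with bidirectional fitting versus DMSO.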

Read-out in experiment [19]: Peroxisomal acyl-coenzyme A oxidase 1 (ACOX1) gene, ACOX1 (gene 51)
The experiment can be described thus: LTEA_HepaRG_ACOX1: Life Technologies and Expression Analysis (LTEA) Assay for Peroxisomal acyl-coenzyme A oxidase 1 (ACOX1) gene using HepaRG (AID 2283467). The method, boiled down: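 Differentiated human HepaRG cells were exposed in duplicate for 48 h in serum-free induction medium to eight half-log concentrations up to 100 uM in 0.5% DMSO. ACOX1 mRNA was then quantified by TaqMan qRT-PCR, normalized to ACTB, GAPDH and POLR2A.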

Sequence of Broad substrate specificity ATP-binding cassette transporter ABCG2 (Homo sapiens) (Q9UNQ0 whole entry, looked up): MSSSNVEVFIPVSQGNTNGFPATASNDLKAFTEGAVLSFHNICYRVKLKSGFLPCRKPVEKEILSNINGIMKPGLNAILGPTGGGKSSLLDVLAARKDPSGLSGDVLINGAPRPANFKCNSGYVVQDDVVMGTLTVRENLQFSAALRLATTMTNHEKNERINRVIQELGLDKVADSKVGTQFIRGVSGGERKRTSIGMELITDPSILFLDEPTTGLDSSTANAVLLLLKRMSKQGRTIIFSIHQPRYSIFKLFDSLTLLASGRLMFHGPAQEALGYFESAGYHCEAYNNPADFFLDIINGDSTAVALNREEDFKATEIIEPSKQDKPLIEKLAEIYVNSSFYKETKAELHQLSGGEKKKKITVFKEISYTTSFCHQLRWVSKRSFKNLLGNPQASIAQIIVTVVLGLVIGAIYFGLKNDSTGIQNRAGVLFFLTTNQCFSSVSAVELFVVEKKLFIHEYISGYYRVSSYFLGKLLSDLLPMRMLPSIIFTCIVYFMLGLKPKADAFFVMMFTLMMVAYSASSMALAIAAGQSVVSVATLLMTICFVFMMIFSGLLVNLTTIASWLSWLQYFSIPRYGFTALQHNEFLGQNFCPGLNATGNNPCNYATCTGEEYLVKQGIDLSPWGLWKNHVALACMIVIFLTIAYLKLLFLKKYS

Regarding `O=C(O)CN(CC(=O)O)CC(=O)O`, the compound was classed as inactive in experiment [1], in experiment [2], in experiment [3], in [4], in experiment [6] and in [7]. Also, the result in experiment [8], in [9], in [10], in experiment [11], in [12] and in experiment [13] was inactive. Moreover, the compound was classed as inactive in experiment [14], in experiment [15], in experiment [16], in [17] and in experiment [18]. For the same compound, the AC50 in experiment [5] is 79.4 µM (active).

Regarding `OCC(CO)n1cnc(-c2ccc(F)cc2)c1-c1ccnc(Oc2ccccc2)n1`, the compound was called inactive in [1], in experiment [4], in [6], in [7], in [8] and in [9]. In addition, the compound was called inactive in experiment [12], in [13], in experiment [16], in experiment [19] and in experiment [18]. The AC50 was 20.1 µM (active) in experiment [2]; 50 µM (active) in experiment [5]; 20 µM (active) in [10]; 24.7 µM (active) in experiment [14]; 16 µM (active) in [15].

Consider `CC(=O)OC1CC(C)OC(C)O1` (stereo unspecified), for which the compound was classed as inactive in [1], in experiment [2], in [4], in experiment [6], in experiment [7] and in [8]. In addition, the result in experiment [9], in experiment [10], in experiment [11], in experiment [12], in [13] and in experiment [14] was inactive. Besides, the outcome in [15], in experiment [16] and in experiment [17] was inactive. Besides, in experiment [5], the AC50 was 50 µM (active).

`CCCC[C@H]1CN(CC2CCOCC2)C(=O)OC12CCN(C1(C)CCN(C(=O)c3c(C)ncnc3C)CC1)CC2`: the outcome in [2], in experiment [3], in experiment [4], in experiment [5], in [6] and in [7] was inactive. Besides, the result in [8], in experiment [9], in [10], in experiment [11], in experiment [12] and in experiment [13] was inactive. The call in [14], in [15], in [16] and in experiment [19] was inactive.

A word on the AC50: it is the midpoint of the concentration-response curve, whichever way the signal moves.
